PolyA inh: polyadenylation inhibitors in yeast reporter cells, primary screen, luminescence, S. cerevisiae. activity score, % at 12 µM. 300,000 tested, 0.02% active. S. cerevisiae SKY197-pL101 polyadenylation reporter, beta-gal luminescence; efflux-impaired pdr1/pdr3 knockout yeast; score 100 = 6 SD above DMSO;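 active = lowest replicate activity score at least 50, where 100 means six control SD above control mean; inconclusive = lowest score under 50 but half or more replicates reach 50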;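 note: yeast exposed to compound for 9 h at 30 °C; higher score means more reporter readthrough which indicates perturbed polyadenylation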
SKKanGAS inh: S. pyogenes SKKanGAS growth inhibitors in kanamycin, primary screen, streptokinase expression inhibitor project, SKKanGAS strain, BacTiter-Glo luminescence | 6 h | inhibition, % at 7.5 µM | 300,000 tested, 1.3% active | AID 1662, 2009;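 active = mean replicate score, as percent of positive control median, at least 50; inconclusive = mean below 50 but one replicate at or above 50; inactive = mean and every replicate below 50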;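 note: strain carries kanamycin resistance gene driven by streptokinase promoter and grows in 40 µg/ml kanamycin; loss of luminescence reflects streptokinase promoter inhibition or plain growth inhibition; 0% = median of DMSO wells and 100% = positive control at its reference dose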
Calb FLC: C. albicans growth inhibition with fluconazole, primary screen, CaCi-2 strain, Alamar Blue fluorescence | C. albicans CaCi-2 (fluconazole-resistant clinical isolate) + fluconazole, 48 h | AID 1979, 2009 | growth inhibition, % (no concentration beside the values) | 300,000 tested, 0.57% active;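 active = growth inhibition above about 58% in most replicates, limit read from the data, passing the limit was not always enough; inconclusive = exactly half the replicates above a set limit; inactive = most replicates below a set limit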;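 note: all wells also contain fluconazole at 8 µg/ml as a sub-toxic cotreatment; 0% = median of DMSO wells and 100% = median of geldanamycin control wells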
Yeast superoxide: reduction of superoxide in aged yeast, primary screen, HTS. 330,000 tested, 0.18% active. superoxide response (% of plate mean), % at 10 µM. S. cerevisiae aged cells, superoxide DHE fluorescence; hits give low values. AID 2690, 2010;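 active = superoxide response under a set limit, about three screen SD below normal, cut at about 65% in these data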;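 note: yeast aged for seven days with compound at 30 °C before DHE staining; 100% = average MFI of all compound-treated wells on the plate with controls excluded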
Platelet DG rel: inhibitors of platelet dense granule secretion, primary screen, cell-based, MLPCN, human platelets. AID 1663, 2009. inhibition, %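 (compounds screened at 7.5 µM in platelet-rich plasma)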. 300,000 tested, 0.22% active. human platelet-rich plasma, SFLLRN dense granule ATP release, luminescence;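 active = mean replicate score, as percent of positive control, at or above 50; inconclusive = mean below 50 but at least one replicate at or above 50; inactive = mean and every replicate below 50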
CR mimetic CP: superoxide lowering in aged yeast cells, confirmation, cherry picked compounds | shares compounds with Yeast superoxide | S. cerevisiae aging, superoxide DHE fluorescence; hits give low values | superoxide response (% of plate), % at 10 µM | 850 tested, 1% active | AID 434994, 2010;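 active = superoxide signal below 65% of the plate average of sample wells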;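 note: cells aged with compound for 7 days at 30 degrees C before staining; 100% equals mean DHE fluorescence of all compound wells on the plate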
DHE counter: DHE quenching or ROS scavenging interference in aged yeast, artefact control for yeast caloric restriction mimetic project, S. cerevisiae BY4741, flow cytometry. shares compounds with Yeast superoxide. DHE fluorescence; hits give low values. fluorescence response, % at 10 µM. 850 tested, under 10 active. AID 435000, 2010;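 active = fluorescence response below 15%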;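 note: percent of the mean fluorescence averaged over all compound wells on the plate; lower means stronger quenching of DHE signal or ROS scavenging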
Active calls of the source: *. Shown are actives, neighbours in structure and some others; about 2% of the full set was active somewhere.

For O=C(NCCNC(=O)c1ccco1)c1ccco1 the results were PolyA inh -14.1, SKKanGAS inh -1.0, Calb FLC -2.4, Yeast superoxide 86.9 and Platelet DG rel -5.3.
Screening CC(C)(C)c1ccc(C(=O)NCC(=O)N2CCC3(CC2)NCCc2[nH]cnc23)cc1 returned PolyA inh 5.3, SKKanGAS inh 3.4, Calb FLC -5.1, Yeast superoxide 98.5 and Platelet DG rel 0.4.
For CC(=O)OCC(CCn1cnc2cnc(N)nc21)COC(C)=O the results were PolyA inh 7.6, SKKanGAS inh -5.3, Yeast superoxide 88.2 and Platelet DG rel 1.7.
Screening CC(C)c1ccc(C(=O)NCc2ccc(Cl)cc2)cc1 returned PolyA inh 16.3, SKKanGAS inh -0.5, Calb FLC -0.1, Yeast superoxide 97.6 and Platelet DG rel -13.8.
COc1ccc(C(C)(C)C)cc1NC(=O)c1cc(S(=O)(=O)N(C)C)ccc1N1CCCC1 was read as PolyA inh 14.3, SKKanGAS inh -9.9, Calb FLC -12.0, Yeast superoxide 95.0 and Platelet DG rel -17.2.
For Cc1nnsc1C(=O)NNS(=O)(=O)c1cc(C(F)(F)F)cc(C(F)(F)F)c1 the results were PolyA inh 16.0, SKKanGAS inh -0.7, Calb FLC 7.3, Yeast superoxide 58.9*, Platelet DG rel -2.4, CR mimetic CP 95.9 and DHE counter 95.7.
For O=C(CCc1ccccc1)NNC(=O)Cc1ccccc1 the results were PolyA inh -8.6, SKKanGAS inh -5.1, Calb FLC -19.7, Yeast superoxide 94.7 and Platelet DG rel -2.3.
For Cc1ccc(/C=C2\SC(=O)N(CCNC(=O)C3CSC4(C)CCC(=O)N34)C2=O)cc1 (stereo unspecified) the results were PolyA inh 8.7, SKKanGAS inh 1.7, Calb FLC -23.2, Yeast superoxide 101.6 and Platelet DG rel 14.5.
CC(=O)Nc1cc2c(cc1NC(=O)Cn1nc(-c3ccccc3F)ccc1=O)OCCO2 was read as PolyA inh 7.1, SKKanGAS inh 11.7, Calb FLC 4.0, Yeast superoxide 61.6*, Platelet DG rel -2.7, CR mimetic CP 99.5 and DHE counter 109.7.
Screening O=C(N/N=C/c1ccc2c(c1)OCO2)c1ccc2c(c1)OCCO2 returned PolyA inh 6.8, SKKanGAS inh 0.1, Calb FLC -5.9, Yeast superoxide 116.9 and Platelet DG rel 9.2.
For c1ccc(Nc2ccccn2)cc1 the results were PolyA inh -5.2, SKKanGAS inh 0.7, Calb FLC -0.5, Yeast superoxide 93.7 and Platelet DG rel -0.2.
Screening Cc1cc(C)n(-c2nc(NCCO)c3c4c(sc3n2)CCCC4)n1 returned PolyA inh -0.1, SKKanGAS inh -3.9, Calb FLC -5.1, Yeast superoxide 127.7 and Platelet DG rel -0.3.
Screening COC(=O)CS(=O)(=O)c1ccsc1C(=O)Nc1ccc(F)c(F)c1 returned PolyA inh -4.6, SKKanGAS inh 14.0, Calb FLC 22.4, Yeast superoxide 95.8 and Platelet DG rel 2.6.
For O=C(c1ccccc1Br)N1CCN(c2ccccc2)CC1 the results were PolyA inh 0.0, SKKanGAS inh 1.7, Calb FLC -22.3, Yeast superoxide 98.0, Platelet DG rel 4.3, CR mimetic CP 107.5 and DHE counter 95.3.
For COc1ccc(-n2nc3c(c2NC(=O)C(C)Oc2ccccc2)CS(=O)(=O)C3)cc1 (stereo unspecified) the results were PolyA inh -1.2, SKKanGAS inh -5.2, Calb FLC -1.2, Yeast superoxide 53.7*, Platelet DG rel 3.2, CR mimetic CP 116.6 and DHE counter 113.7.
Screening CC1O[C@@H](OCC2O[C@@H](Oc3cc(O)c4c(c3)OC(c3ccc(O)cc3)CC4=O)[C@H](O)[C@@H](O)[C@@H]2O)[C@H](O)[C@H](O)[C@H]1O (stereo partly specified) returned Yeast superoxide 61.5*, CR mimetic CP 103.6 and DHE counter 92.2.
For O=C1CC2c3ccccc3C1C1C(=O)N(CCc3ccccc3)C(=O)C21 (stereo unspecified) the results were PolyA inh -10.5, SKKanGAS inh -5.9, Calb FLC inconclusive, Yeast superoxide 99.8 and Platelet DG rel -2.6.
O=C(CN1CCN(c2ccccc2F)CC1)c1ccc2cc[nH]c2c1 was read as PolyA inh -18.6, SKKanGAS inh -0.4, Calb FLC -2.1, Yeast superoxide 62.7*, Platelet DG rel -2.7, CR mimetic CP 96.5 and DHE counter 88.5.
`COc1cccc(-n2cnc3c(sc4nc(N5CCOCC5)c5c(c43)CCCC5)c2=O)c1` gave PolyA inh -2.6, SKKanGAS inh 28.0, Calb FLC -0.3, Yeast superoxide 97.7 and Platelet DG rel -2.8.
Cc1cccc([C@@H](NC(=O)OC(C)(C)C)C(=O)OC(C)(C)C)c1 was read as Yeast superoxide 62.1*, CR mimetic CP 102.3 and DHE counter 91.2.
For COc1ccc(C2(C(=O)NCCc3ccccc3)CCCC2)cc1OC the results were PolyA inh -8.5, SKKanGAS inh -0.4, Calb FLC -15.5, Yeast superoxide 46.9*, Platelet DG rel -8.4, CR mimetic CP 107.7 and DHE counter 93.0.
For COc1ccc(CCNC(=O)C2CCCN(S(=O)(=O)c3cc(C)ccc3OC)C2)cc1OC (stereo unspecified) the results were PolyA inh -1.4, SKKanGAS inh -1.9, Calb FLC 13.9, Yeast superoxide 98.7 and Platelet DG rel -24.7.
Screening CCOC(=O)c1c2ccccc2[n+]([O-])n1CCO returned PolyA inh -20.3, SKKanGAS inh -4.6, Calb FLC 3.1, Yeast superoxide 94.6 and Platelet DG rel -4.3.
`CC(=O)Nc1ccc(S(=O)(=O)N(C)CC(=O)OCC(=O)N(C)c2ccccc2)cc1` gave PolyA inh -12.1, SKKanGAS inh -1.6, Calb FLC 0.6, Yeast superoxide 98.0 and Platelet DG rel 4.7.
Screening Fc1ccc(F)c(C2=NNC(=Nc3ccccc3F)SC2)c1 returned PolyA inh -8.3, SKKanGAS inh 1.1, Calb FLC 1.0, Yeast superoxide 95.3 and Platelet DG rel -0.7.
For CCN1CCN(c2ncnc3sc4c(c23)CCC(C)C4)CC1 (stereo unspecified) the results were PolyA inh -3.5, SKKanGAS inh -0.8, Calb FLC -10.6, Yeast superoxide 50.5*, Platelet DG rel -11.8, CR mimetic CP 98.6 and DHE counter 91.1.
For O=S1(=O)CCOC[C@H](c2ccccc2)N1Cc1cccc(Cl)c1 the results were PolyA inh -5.7, SKKanGAS inh -2.2, Calb FLC 0.1, Yeast superoxide 88.9 and Platelet DG rel -0.7.
